# Active and inactive are the calls of the source.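 How the source made its calls, unless noted: active means visually confirmed hit in the image check and inhibition above 20%; inconclusive means visually confirmed hit but inhibition not above 20%; inactive means no visual hit in the image check.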
# What was measured:
# [1] = inhibitors of TNFa-induced NFkB p65 translocation, primary screen, imaging, HUVEC, MLSMR starter and 10KST1 sets (AID 438;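 active means inhibition above 20% together with a positive visual image hit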;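 further: compound added about 3h40 before a 20 min TNFalpha stimulation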;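 on inhibition: signal is the nuclear over cytoplasmic p65 intensity ratio per well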); conditions: HUVEC TNFa-induced p65 nuclear translocation; cell count: measured here: nuclei count (cytotoxicity indicator), at 2.08 µM; inhibition: at 2 µM, stronger effect = higher value, 0% TNFa-plus-vehicle, 100% no-TNFa wells
# [2] = inhibitors of mutant huntingtin aggregation, primary screen, imaging, exon1htt(103Q)mCFP cells, high-content imaging (AID 483;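 active means visual image review flags a hit and inhibition of aggregation exceeds 20%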;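 further: compound exposure lasted 3 days before fixation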;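 on nuclei count: percent of the per-plate median nuclei count of sample wells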); conditions: exon1htt(103Q)mCFP cell line, aggregate imaging, at 2 µM; inhibition of aggregation: stronger effect = higher value; nuclei count: measured here: cell count, toxicity
# [3] = inhibitors of E-selectin induction by TNFa, primary screen, imaging, HUVEC, immunofluorescence, MLSMR starter and 10KST1 sets (AID 487); conditions: HUVEC TNFalpha-induced E-selectin immunofluorescence imaging, at 2 µM; inhibition: stronger effect = higher value; nuclei count: measured here: cell number, toxicity;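 on inhibition: signal is fraction of cell area covered by stained E-selectin grains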;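 on nuclei count: 100% = median nuclei count of all wells on the same plate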
# [4] = biological target: Voltage-gated potassium channel subunit beta-2 (Rattus norvegicus) (UniProt P62483); experiment: KvBeta enzyme negative modulators, primary screen, biochemical, NADPH fluorescence (AID 622;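 active means fluorescence slope higher than the sample average by over 3 SD, cut at about -0.22 in these data, passing the limit was not always enough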;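 further: slope of raw intensity against log time taken from 70 to 1610 s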); conditions: recombinant KvBeta, 4-cyanobenzaldehyde reduction, at 10 µM, stronger effect = higher value
# Chain of Voltage-gated potassium channel subunit beta-2 (Rattus norvegicus) (P62483 whole entry, looked up): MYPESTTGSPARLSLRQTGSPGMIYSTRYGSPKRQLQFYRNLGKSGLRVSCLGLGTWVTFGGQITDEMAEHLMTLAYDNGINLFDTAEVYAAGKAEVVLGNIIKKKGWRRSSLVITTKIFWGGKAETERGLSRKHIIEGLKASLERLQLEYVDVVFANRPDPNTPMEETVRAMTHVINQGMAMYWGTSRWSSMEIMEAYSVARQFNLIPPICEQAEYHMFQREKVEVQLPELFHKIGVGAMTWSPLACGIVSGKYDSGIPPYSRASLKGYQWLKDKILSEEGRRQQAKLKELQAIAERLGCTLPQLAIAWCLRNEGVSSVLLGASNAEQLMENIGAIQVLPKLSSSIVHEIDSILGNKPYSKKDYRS
# [5] = biological target: Voltage-gated potassium channel subunit beta-2 (Rattus norvegicus) (UniProt P62483); experiment: KvBeta positive modulators, primary screen, biochemical, NADPH fluorescence (AID 623;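 active means NADPH fluorescence slope more negative than the mean of all samples by about 3 SD, 99.7% confidence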;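 further: fluorescence intensity change per second fitted from 20 to 320 s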); conditions: Recombinant KvBeta, NADPH fluorescence decrease slope, 10 min; at 10 µM; stronger effect = lower value
# [6] = biological target: Alpha-2C adrenergic receptor (Homo sapiens) (UniProt P18825); experiment: modulators of alpha2C/GIRK thallium flux, primary screen, cell-based, HEK293 alpha2C/GIRK1/2 (AID 624;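 active means fluorescence slope after compound addition differing from the mean of all screened samples at 99.7% confidence, in either direction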;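 further: slope of fluorescence ratio to pre-addition baseline per second over 15 to 24 s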); conditions: thallium flux BTC fluorescence, at 10 µM, actives lie on both sides
# Chain of Alpha-2C adrenergic receptor (Homo sapiens) (P18825 whole entry, looked up): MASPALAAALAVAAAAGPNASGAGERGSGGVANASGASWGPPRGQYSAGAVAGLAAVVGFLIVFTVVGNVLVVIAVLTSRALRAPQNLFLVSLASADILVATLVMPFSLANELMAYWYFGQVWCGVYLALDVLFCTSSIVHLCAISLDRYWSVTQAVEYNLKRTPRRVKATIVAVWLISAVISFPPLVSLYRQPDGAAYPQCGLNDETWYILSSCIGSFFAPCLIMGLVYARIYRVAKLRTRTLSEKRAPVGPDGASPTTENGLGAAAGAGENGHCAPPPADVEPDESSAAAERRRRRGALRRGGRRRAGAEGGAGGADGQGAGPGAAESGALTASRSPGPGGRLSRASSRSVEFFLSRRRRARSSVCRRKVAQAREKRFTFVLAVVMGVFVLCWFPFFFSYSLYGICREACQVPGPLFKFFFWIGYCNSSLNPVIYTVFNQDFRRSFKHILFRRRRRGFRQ
# [7] = inhibitors of Sendai virus-induced IRF3 signaling, primary screen, TLR/RLR signaling modifier project, cell-based, Sendai virus stimulus, luciferase, 10K MLSCN set (AID 602276;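 active means inhibition at or above 50% at 10 µM; inactive means inhibition below 50%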;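 further: firefly luciferase from ISG56 promoter only with Renilla not read in this screen; 0% = Sendai virus plus DMSO and 100% = medium plus DMSO without virus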); conditions: HEK293 RL24 IRF3 luciferase reporter, at 10 µM, stronger effect = higher value
# [8] = inhibitors of poly I:C-induced TLR3 signaling, primary screen, cell-based, poly I:C stimulus, luciferase, 10K MLSCN set (AID 602277;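 active means inhibition of the reporter signal at or above 50%; inactive means inhibition below 50%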); conditions: HEK293-TLR3 RL24 IRF3 luciferase reporter, at 10 µM, stronger effect = higher value
SMILES,cell count [1],inhibition [1],inhibition of aggregation [2],nuclei count [2],inhibition [3],nuclei count [3],fluorescence slope [4],NADPH fluorescence slope [5],slope [6],inhibition [7],inhibition [8]
CC(C)(C)NC(=O)Cn1c(=O)oc2ccc(Cl)cc21,676,0% (inactive),1.8% (inactive),116%,-47.1% (inactive),106%,-0.407 (inactive),6.2e-05 (inactive),0.00569 (inactive),0.919% (inactive),20.8% (inactive)
COc1cccc(NS(=O)(=O)c2ccc3[nH]cc(C(=O)NC4CC4)c(=O)c3c2)c1,305,4% (inactive),-2.9% (inactive),113%,-42.4% (inactive),126%,-0.603 (inactive),-7e-05 (inactive),0.00731 (inactive),13.8% (inactive),32.8% (inactive)
CCN1CCN(C(CNC(=O)c2ccc3c(c2)OCO3)c2cccnc2)CC1 (configuration not stated),796,-13.5% (inactive),0.6% (inactive),98%,-10.9% (inactive),109%,-0.541 (inactive),1.4e-05 (inactive),0.00612 (inactive),-18.9% (inactive),-1.81% (inactive)
CN1CCc2nc(SCCOc3ccccc3)c(C#N)cc2C1,319,-4% (inactive),0% (inactive),93.7%,-44.8% (inactive),114%,-0.346 (inactive),-9.3e-07 (inactive),0.00342 (inactive),-2.8% (inactive),2.79% (inactive)
O=S(=O)(c1cccs1)N1CCN(C/C=C/c2ccccc2)CC1,359,2.4% (inactive),-19.8% (inactive),108%,62.2% (inactive),94.8%,-0.492 (inactive),-4.5e-05 (inactive),0.00442 (inactive),10.2% (inactive),9.74% (inactive)
COc1ccc(C(=O)Nn2c(C3CCC3)nc3ccccc3c2=O)c(OC)c1,657,-10.2% (inactive),-14% (inactive),111%,14.7% (inactive),129%,-0.585 (inactive),-7.6e-07 (inactive),0.00893 (inactive),-0.704% (inactive),5.08% (inactive)
CCOC(=O)Cc1csc(NC(=O)CSc2nnc(C)n2C)n1,585,3.3% (inactive),17.4% (inactive),101%,-8.1% (inactive),108%,-0.448 (inactive),-2.5e-05 (inactive),0.00393 (inactive),-24.8% (inactive),-19.7% (inactive)
O=C(CCS(=O)(=O)c1cccc2nsnc12)NCc1ccccc1,718,3.1% (inactive),-14.8% (inactive),93.6%,-24.5% (inactive),114%,-0.567 (inactive),3.6e-05 (inactive),0.00505 (inactive),-2.94% (inactive),5.74% (inactive)
CN(CC(=O)O)S(=O)(=O)c1cc(Cl)ccc1Cl,416,3.5% (inactive),-0.4% (inactive),111%,-8.7% (inactive),101%,-0.437 (inactive),-5e-05 (inactive),0.0044 (inactive),-11.4% (inactive),-16.7% (inactive)
C=CCn1c(COc2ccc(Cl)cc2)nnc1SCC(=O)N1CC(=O)Nc2ccccc21,315,1.9% (inactive),-0.9% (inactive),104%,-6.5% (inactive),110%,-0.425 (inactive),-2.1e-05 (inactive),0.00537 (inactive),3.41% (inactive),4.64% (inactive)
COc1ccc(C(=O)NCC(=O)NC2=NCCS2)cc1,772,-11.6% (inactive),-22.1% (inactive),69.1%,-43.6% (inactive),106%,-0.591 (inactive),-5.5e-05 (inactive),0.00756 (inactive),5.81% (inactive),28.4% (inactive)
CC1CCN(c2oc(-c3ccccc3F)nc2C#N)CC1,578,5% (inactive),-3.3% (inactive),122%,-32.2% (inactive),114%,-0.411 (inactive),7.4e-06 (inactive),0.00601 (inactive),-30.7% (inactive),-73.4% (inactive)
O=C(NC1CC1)C1CCC(=O)N1C1CCCC1 (configuration not stated),435,-6.7% (inactive),-18.4% (inactive),119%,-184% (inactive),246%,-0.47 (inactive),2.9e-05 (inactive),0.00569 (inactive),7.79% (inactive),14.9% (inactive)
O=C(c1ccc(CSCc2ccccc2F)o1)N1CCN(c2ccc(N3CCOCC3)nn2)CC1,504,-13.1% (inactive),40.2% (inactive),79.3%,-7.9% (inactive),101%,-0.435 (inactive),-1.8e-06 (inactive),0.00478 (inactive),4.73% (inactive),15.4% (inactive)
CCCN(CCC)CCNC(=O)c1cc2c(=O)n(C)c3ccccc3c2n1C,627,0% (inactive),-18.3% (inactive),109%,-57.7% (inactive),112%,-0.456 (inactive),-7.5e-05 (inactive),0.00528 (inactive),27.9% (inactive),68.2% (active)
Cn1cc(C2NC(=O)c3c(sc4c3CCCC4)N2)c2ccccc21 (configuration not stated),561,9.2% (inactive),17.3% (inactive),98.8%,-37.2% (inactive),112%,-0.384 (inactive),3.8e-05 (inactive),0.00476 (inactive),2.79% (inactive),21.2% (inactive)
O=C(Nc1ccc(N2CCCCC2)cc1)c1ccc(F)cc1,420,0.3% (inactive),-17.8% (inactive),111%,-134% (inactive),122%,-0.401 (inactive),-0.000159 (inactive),0.00518 (inactive),-44.9% (inactive),-140% (inactive)
CCOC(=O)N1CCN(C(=O)CSCC(=O)Nc2nc(-c3ccc(OC)cc3)cs2)CC1,450,2.7% (inactive),-44% (inactive),54%,41.9% (inactive),91.3%,-0.425 (inactive),-8.7e-05 (inactive),0.00636 (inactive),-14.1% (inactive),-24.6% (inactive)
Cc1cc(C)n(-c2ccc3cccc(NS(C)(=O)=O)c3n2)n1,221,13.2% (inactive),-10.7% (inactive),76.6%,26.7% (inactive),107%,-0.392 (inactive),-3.1e-05 (inactive),0.00539 (inactive),11% (inactive),12.8% (inactive)
Cc1cccc2cc(CN(CCN3CCCC3)C(=O)NC3CCCCC3)c(=O)[nH]c12,641,-7.5% (inactive),-0.1% (inactive),84.8%,-7.3% (inactive),97%,-0.428 (inactive),1e-05 (inactive),0.00641 (inactive),12.6% (inactive),38.4% (inactive)
COC(=O)C(O)(CC(=O)c1ccc(OC)cc1)C(F)(F)F (configuration not stated),778,-12.8% (inactive),4.5% (inactive),100%,36% (inactive),99.4%,-0.507 (inactive),-1.8e-05 (inactive),0.0048 (inactive),9.29% (inactive),9.82% (inactive)
CNC(=O)CN(c1ccc(C(C)C)cc1)S(C)(=O)=O,372,-0.8% (inactive),-4.8% (inactive),114%,24.1% (inactive),114%,-0.397 (inactive),1.3e-05 (inactive),0.00372 (inactive),11% (inactive),35.7% (inactive)
CCOC(=O)Cn1c(CCC(=O)O)ccc1-c1ccc(F)cc1,584,-5% (inactive),-12.4% (inactive),98.2%,-54.4% (inactive),97.7%,-0.548 (inactive),-2.7e-05 (inactive),0.00704 (inactive),15.5% (inactive),39.4% (inactive)
NC(=O)c1ccccc1NC(=O)CCCN1C(=O)CCC1=O,567,-1.8% (inactive),-7.8% (inactive),104%,-30.7% (inactive),92.1%,-0.601 (inactive),-1.2e-05 (inactive),0.00648 (inactive),2.16% (inactive),13.3% (inactive)
COC(=O)c1ccccc1NC(=O)Cn1ccnc1,310,-5.7% (inactive),3.6% (inactive),78.1%,-12% (inactive),86.6%,-0.591 (inactive),-6.8e-05 (inactive),0.00553 (inactive),5.19% (inactive),23.4% (inactive)
Cc1cc(C)c(C(=O)CSc2nnc(-c3ccccc3Br)o2)cc1C,433,2.9% (inactive),-0.1% (inactive),97.3%,-64.9% (inactive),124%,-0.397 (inactive),-2.6e-05 (inactive),0.00604 (inactive),9.09% (inactive),3.14% (inactive)
CC(C)C(c1nnnn1C1CCCC1)N1CCCc2ccccc21 (configuration not stated),706,-6.9% (inactive),5.4% (inactive),95.4%,-47.1% (inactive),107%,-0.423 (inactive),-7.3e-05 (inactive),0.00444 (inactive),-17.8% (inactive),-6.74% (inactive)
